# Sampled rows, rich in hits. Any-hit rate of the full collection: about 9.4%.
# ELG1 repair inh: qHTS screen for small molecules that inhibit ELG1-dependent DNA repair in human embryonic kidney (HEK293T) cells expressing luciferase-tagged ELG1 | AID 504467, 2011 | Potency, µM (doses to about 46.1 µM), for the others: top-dose activity change, negative = inhibition, actives largely listed as inhibitors | 2.3% of 330,000 active | HEK293T ELG1-luciferase reporter, luminescence, 16 h; DNA damage induced by 5-fluorouridine; also: % is scaled to controls: 0 for no effect and ±100 for the full control effect; nearly all actives have a fitted effect of over 55% in size
#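 Luminescence from the luciferase reporter, measured 30 min after ONE-Glo reagent at room temperature, was the read-out. Beforehand, 2,000 cells per well were exposed for 16 hr at 37 °C to 5-fluorouridine together with compound or vehicle.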
# NPC1 prom act: qHTS Assay for NPC1 Promoter Activators; 2.4% of 320,000 active; AID 485313, 2010; Potency, µM (top dose mostly 9.22 µM), inactives show at the highest dose activation, actives largely listed as activators; Huh7 NPC1 promoter luciferase reporter, 24 h; also: % of control where 0% means no effect; nearly all actives have a fitted effect of over 60% in size
#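 Huh7 reporter cells (NPC1 promoter driving luciferase) are dosed with compound for 24 h at 37 °C, 5% CO2; luciferase detection reagent is then added and luminescence measured after 10 min at ambient temperature.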
# ELG1 genotoxic: qHTS screen for small molecules that induce genotoxicity in human embryonic kidney (HEK293T) cells expressing luciferase-tagged ELG1; HEK293T ELG1-luciferase reporter, luminescence, 16 h; Potency, µM (titrated, usually from 46 µM), inactives show at the highest dose activity change, positive = activation, hits mostly activators; 1.3% of 330,000 active; AID 504466, 2011; also: % of control where 0% means no effect; nearly all actives have a fitted effect of over 60% in size
#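 DMSO vehicle served as control against compound-treated ELG1-luciferase HEK293T cells; exposure lasted 16 hr at 37 °C and 5% CO2, followed by ONE-Glo luminescence detection after 30 min.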
# SMN2 splice enh: qHTS Assay for Enhancers of SMN2 Splice Variant Expression; HEK293 SMN2-luciferase splicing reporter, luminescence, 30-36 h; Potency, µM (series often up to 46.1 µM), without a hit: top-dose activity change, positive = activation, usual class: activators; 2.8% of 210,000 active; also: % of control where 0% means no effect; nearly all actives have a fitted effect of over 55% in size
#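 qHTS luciferase splicing reporter: luminescence rises when SMN2 exon 7 is included in transfected HEK293 cells. Compound exposure lasted 30-36 h at 37C, with 4.5 mM final sodium butyrate as control, followed by a ONE-Glo read.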
# Rab9 prom act: qHTS Assay for Rab9 Promoter Activators; Huh7 Rab9 promoter-luciferase reporter, luminescence, 24 h; Potency, µM (series often up to 9.22 µM), without a hit: at the top dose activation, negative = inhibition, most hits filed as activators; 2.8% of 320,000 active; AID 485297, 2010; also: % of control where 0% means no effect; nearly all actives have a fitted effect of over 60% in size
#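 Luminescence from Amplite-detected luciferase (10 minutes, ambient) reports Rab9 promoter activation. Before that, stable Rab9-luciferase Huh7 cells (1500/well, reduced-serum OP-MEM I plus 10% FBS) were exposed to compound for 24 hours at 37C.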
# FLuc modulator: qHTS profiling assay for firefly luciferase inhibitor/activator using purifed enzyme and Km concentrations of substrates (counterscreen for miR-21 project). Luciferin 4-monooxygenase (Photinus pyralis), P08659. purified FLuc, Km substrates, luminescence inhibition. Potency, µM (doses to about 57.5 µM), for inactives: at the highest dose activity change, negative = inhibition, actives largely listed as inhibitors. 6.9% of 360,000 active;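 also: plate controls were vehicle for no effect and reference inhibitor for full effect; nearly all actives have a fitted effect of over 55% in size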
# Target sequence (P08659 whole entry, looked up): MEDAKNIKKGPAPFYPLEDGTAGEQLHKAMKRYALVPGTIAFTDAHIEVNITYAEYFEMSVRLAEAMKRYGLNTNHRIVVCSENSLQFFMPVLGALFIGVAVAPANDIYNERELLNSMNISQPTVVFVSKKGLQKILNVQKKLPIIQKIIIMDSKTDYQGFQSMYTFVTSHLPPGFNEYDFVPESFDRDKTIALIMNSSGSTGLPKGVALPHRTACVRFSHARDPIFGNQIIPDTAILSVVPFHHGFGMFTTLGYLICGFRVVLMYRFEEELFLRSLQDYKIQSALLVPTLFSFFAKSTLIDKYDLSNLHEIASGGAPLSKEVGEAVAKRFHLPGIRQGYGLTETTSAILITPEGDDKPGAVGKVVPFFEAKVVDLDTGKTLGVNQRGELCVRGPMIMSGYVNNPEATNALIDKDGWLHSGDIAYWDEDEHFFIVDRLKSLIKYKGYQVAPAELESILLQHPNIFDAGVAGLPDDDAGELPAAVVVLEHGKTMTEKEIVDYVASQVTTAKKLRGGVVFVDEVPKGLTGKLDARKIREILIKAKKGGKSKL
#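 Purified P. pyralis luciferase (10nM final) with 10uM D-luciferin and 10uM ATP (Km levels) in 50mM Tris acetate pH 7.5, 10mM Mg acetate, 0.01% Tween-20, 0.05% BSA; qHTS 6-point titration, ~60 µM downward; luminescence read.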
# * hit, by the source's call; ? = inconclusive; . = not tested or not shown; [ ] = dose if it differs, or a comment. Calls follow the shape of the dose curve; as a rule, active = well fitted curve in the direction sought with a large enough effect; inconclusive = small, poorly fitted or top-dose-only effect, or another doubt; inactive = no such curve, though single readings can be large; an effect the other way counts as inactive or inconclusive. Potency is read from the fitted curve at half-maximal effect.
SMILES,ELG1 repair inh,NPC1 prom act,ELG1 genotoxic,SMN2 splice enh,Rab9 prom act,FLuc modulator
O=C(Nc1ccc(F)cc1F)c1ccc(-n2cnc3cccnc32)cc1,.,.,.,.,.,-2%
C=CCc1cccc2cc(C(=O)Nc3ccc(CC(=O)O)cc3)c(=O)oc12,?,12%,6%,9%,-2%,8.5µM*
Cc1cccc(CCNC(=O)C2CCC(CNS(=O)(=O)c3c(C)cc(C)cc3C)CC2)c1 (stereo not given),.,.,.,.,.,-1%
O=c1c(-c2cc(-c3ccccc3)nc3c2COc2ccc(Cl)cc2-3)coc2ccc(F)cc12,.,.,.,-5%,.,0%
Cc1ccc(NC(=O)C(=O)NCC(c2cccnc2)N2CCN(Cc3ccccc3)CC2)cc1F (stereo not given),.,.,.,.,.,-6%
C/C(=N\O)C(C)(C)Nc1cccc(Br)c1,12µM*,-2%,-6%,.,-7%,-2%
Clc1ccccc1Cn1nnc(-c2cccs2)n1,?,3.2µM*,18µM*,13µM*,3.5µM*,15µM*
COC(=O)CNC(c1ccccc1)c1cc(C)ccc1NC(=O)c1cccc(Cl)c1 (stereo not given),18µM*,-2%,-8%,-25%,-9%,0%
COC(=O)c1ccc(NC(=O)n2ncc3c(C)cccc32)cc1,.,.,.,.,.,-1%
Cc1ccc2nc(-c3ccccc3)cc(C(=O)N3CCN(S(=O)(=O)c4c(C)noc4C)CC3)c2c1,?,5%,-7%,.,6%,5.4µM*
CC(=O)c1cccc(NC(=O)c2cc(-c3ccc(Cl)s3)nc3ccccc23)c1,.,.,.,-12%,.,-18%
COc1ccc(Nc2nnc(-c3ccc(C)c(S(N)(=O)=O)c3)c3ccccc23)cc1,.,.,.,-23%,.,?
Cc1ccc(/C=N\NC(=O)COc2ccc(C)cc2[N+](=O)[O-])cc1,-5%,8%,6%,-9%,-4%,1%
O=C(O)Cc1sc(Nc2cccc3ccccc23)nc1-c1ccc(Cl)cc1,14%,-5%,2%,.,-8%,-4%
COc1ccc2cc(C(=O)N/N=C/c3sc4ccccc4c3O)ccc2c1,18%,-3%,?,-106%,-14%,13µM*
CC(C)Oc1ccc(C(=O)NCCc2csc(-c3cccc(F)c3)n2)cc1,.,.,.,.,.,24µM*
Cc1ccc(O)c(NC(=O)c2noc3c2CCCC3)c1,.,.,.,11µM*,.,8.5µM*
CCOC(=O)c1[nH]c(C)c(C(=O)OCC(=O)NCc2ccc(OC)c(OC)c2)c1C,11µM*,0%,-3%,.,-7%,9%
C#CCn1c(=NC(=O)c2ccco2)sc2cccc(Cl)c21,22%,1%,?,.,5%,-2%
O=C(C1=C[C@@H](c2ccc3c(c2)OCO3)C[C@@H](OCCCCO)O1)N1CCN(Cc2ccc3c(c2)OCO3)CC1,0%,-2%,-9%,.,-6%,6%
O=C(NCc1cc([N+](=O)[O-])ccc1O)c1cccnc1Sc1ccc(Cl)cc1,?,?,6.5µM*,.,16%,?
Cc1ccc(-c2nn(-c3ccccc3)cc2/C=N/NC(=O)c2ccc(Br)o2)cc1,?,-3%,-14%,-93%,6%,11µM*
O=C(CN1C(=O)CCSc2ccc(S(=O)(=O)N3CCCC3)cc21)Nc1cccc(F)c1,.,.,.,.,.,6%
CSc1ncccc1C(=O)OCc1ccccc1F,?,?,16%,28%,28%,15µM*
O=C(N/N=C/c1ccc(-c2cccc(C(F)(F)F)c2)o1)c1ccccc1Br,?,8%,-1%,-25%,1%,21µM*
SMILES,ELG1 repair inh,NPC1 prom act,ELG1 genotoxic,SMN2 splice enh,Rab9 prom act,FLuc modulator
Cc1ccc(-n2ncc3c(N4CCC(C)CC4)ncnc32)cc1C,.,.,.,.,.,1.5µM*
CCOc1ccc(/C=C\C(C)=N\O)cc1,?,2µM*,10µM*,16µM*,2.2µM*,8.5µM*
O=C(CSc1ncccn1)N/N=C/c1ccc2c(c1)OCO2,?,26%,?,.,?,11µM*
CCN(CC)CCCCn1c(-c2ccccc2)nc2c(NC3CCCCC3)nc(C)nc21,.,.,.,-18%,.,.
Cc1ccc(CNC(=O)c2ccc(Cn3nc(C)c(Cl)c3C)o2)cc1,-17%,-5%,1%,-1%,0%,5%
CCOCCOCC,.,.,.,11%,.,.
Cn1c(=N)n(CC(=O)O)c2ccccc21,5%,-3%,0%,18%,-2%,0%
CCc1ccc(CNC(=O)C(CC)n2ccc3cc(S(=O)(=O)N4CCCCC4)ccc32)cc1 (stereo not given),.,.,.,.,.,4%
COc1ccc(C(=O)/C=C/c2ccccc2F)c(OC(=O)c2ccc([N+](=O)[O-])cc2)c1,?,?,?,-6%,?,?
COc1ccccc1C(=O)O/N=C(\N)c1ccccc1Cl,?,4%,?,22µM*,?,?
Cc1ccc(C2CC(=O)N(Cc3ccc(F)cc3)c3c2c(C)nn3-c2nc(C)cc(C)n2)cc1 (stereo not given),.,.,.,.,.,5%
CCN1CC2=C(OC(N)=C(C#N)C2c2ccccc2)/C(=C\c2ccccc2)C1 (stereo not given),?,-4%,-29%,-15%,-7%,0%
Cc1nc(N/N=C/c2cccc(F)c2)cc(N2CCOCC2)n1,?,-11%,-9%,.,1%,-17%
CCOc1ccc(-c2nc(CCl)cs2)cc1OC,?,10%,?,-10%,8%,17µM*
O=[N+]([O-])c1ccc(CSc2ncnc3c2ncn3[C@@H]2O[C@H](CO)[C@H](O)[C@H]2O)cc1,.,.,.,-17%,.,.
CCS(=O)(=O)Nc1cccc(C2=NN(S(=O)(=O)c3ccc(C)cc3)C(c3cccs3)C2)c1 (stereo not given),?,-2%,0%,21%,-2%,-3%
CCc1ccc(-c2cc3c(=O)n(CC(=O)NCCCN4CCN(C)CC4)ncn3n2)cc1,?,2.8µM*,?,.,2.8µM*,2.4µM*
Fc1cccc(Cl)c1CNCCSc1nnnn1-c1ccccc1,.,.,.,-14%,.,-11%
CC(=O)Oc1ccc(/C=N/NC(=O)c2ccc(N(C)S(=O)(=O)c3ccccc3)cc2)cc1,-1%,-3%,-5%,.,-2%,15µM*
CSc1cccc(NC(=O)COc2ccccc2)c1,?,11%,4%,5%,1%,17µM*
Cc1ccc2nc(-c3cccc(SC4CCCCC4)c3)c(NCc3ccccc3)n2c1,26µM*,.,-9%,.,.,.
Brc1ccc(-c2nc(-c3ccccn3)no2)o1,?,0.56µM*,?,2.5µM*,?,1.5µM*
O=C(Oc1ccccc1C(=O)Nc1ccccc1)c1ccccc1Br,?,-4%,?,23%,19%,17µM*

# High-throughput results as filed in PubChem BioAssay.
